In all, about 5,500 compounds went through this assay and about 2,000 (36%) were called active. Not shown: some 18% with an inconclusive outcome. No stated cut-off is given here; in the data, active means normalized growth mostly below about 0.91 (no sharp cut-off); inconclusive means no clear call, values can overlap the other calls; inactive means mostly above about 0.92. This is one part of the list.
Test: chemical genetic growth profiling, strain panel (AID 1159580);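 further: tested at 20 µM; growth read once vehicle control cultures reached saturation at 30 °C; 1 = growth at the plate median or of vehicle wells; lower values mean less growth of the strain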
Settings: growth OD
[1] = S. cerevisiae deletion strains, locus YHR030C, strain SLT2, active compounds read low
[2] = S. cerevisiae deletion strains, locus YJL095W, strain BCK1, active compounds read low

Measured: normalized growth

C=C[C@](C)(O)CCC=C(C)C
inactive: S. cerevisiae deletion strains, locus YBR021W, strain FUR4, active compounds read low 1.01 | S. cerevisiae deletion strains, locus YBR229C, strain ROT2, active compounds read low 1 | S. cerevisiae deletion strains, locus YCL029C, strain bik1, active compounds read low 1.02 | S. cerevisiae deletion strains, locus YDL035C, strain GPR1, active compounds read low 1.04 | S. cerevisiae deletion strains, locus YDL074C, strain BRE1, active compounds read low 1.06 | S. cerevisiae deletion strains, locus YDL101C, strain DUN1, active compounds read low 1.01 | S. cerevisiae deletion strains, locus YDL134C, strain PPH21, active compounds read low 1 | S. cerevisiae deletion strains, locus YDL185W, strain tfp1, active compounds read low 1.02 | S. cerevisiae deletion strains, locus YDL192W, strain arf1, active compounds read low 1.01 | S. cerevisiae deletion strains, locus YDR101C, strain arx1, active compounds read low 1.04 | S. cerevisiae deletion strains, locus YDR162C, strain NBP2, active compounds read low 1 | S. cerevisiae deletion strains, locus YDR318W, strain mcm21, active compounds read low 0.986 | S. cerevisiae deletion strains, locus YDR388W, active compounds read low 1.01 | S. cerevisiae deletion strains, locus YDR502C, strain sam2, active compounds read low 0.999 | S. cerevisiae deletion strains, locus YEL061C, strain CIN8, active compounds read low 1 | S. cerevisiae deletion strains, locus YER110C, active compounds read low 1.01 | S. cerevisiae deletion strains, locus YER155C, strain BEM2, active compounds read low 1.01 | S. cerevisiae deletion strains, locus YER167W, strain BCK2, active compounds read low 1.01 | S. cerevisiae deletion strains, locus YGL078C, strain dbp3, active compounds read low 1.02 | S. cerevisiae deletion strains, locus YGL086W, strain mad1, active compounds read low 1.05 | S. cerevisiae deletion strains, locus YGL248W, strain PDE1, active compounds read low 0.995 | S. cerevisiae deletion strains, locus YGR135W, strain pre9, active compounds read low 1.01 | S. cerevisiae deletion strains, locus YGR252W, strain gcn5, active compounds read low 0.977 | [1] 1.01 | S. cerevisiae deletion strains, locus YHR079C, strain IRE1 (second series), active compounds read low 1.01 | S. cerevisiae deletion strains, locus YHR094C, strain hxt1, active compounds read low 1.01 | S. cerevisiae deletion strains, locus YHR129C, strain ARP1, active compounds read low 1.02 | S. cerevisiae deletion strains, locus YHR200W, strain rpn10, active compounds read low 1.01 | S. cerevisiae deletion strains, locus YIL066C, strain RNR3, active compounds read low 1.01 | S. cerevisiae deletion strains, locus YIL073C, strain SPO22, active compounds read low 1.03 | S. cerevisiae deletion strains, locus YIL125W, strain kgd1, active compounds read low 1.02 | S. cerevisiae deletion strains, locus YIR030C, strain dcg1, active compounds read low 0.998 | [2] 0.988 | S. cerevisiae deletion strains, locus YJL134W, strain LCB3, active compounds read low 0.999 | S. cerevisiae deletion strains, locus YJL168C, strain set2, active compounds read low 1.01 | S. cerevisiae deletion strains, locus YJL187C, strain SWE1 (second series), active compounds read low 1 | S. cerevisiae deletion strains, locus YJR043C, strain POL32, active compounds read low 1.04 | S. cerevisiae deletion strains, locus YJR075W, strain HOC1, active compounds read low 1 | S. cerevisiae deletion strains, locus YKL009W, strain mrt4, active compounds read low 1.05 | S. cerevisiae deletion strains, locus YKL068W, active compounds read low 1 | S. cerevisiae deletion strains, locus YKL085W, strain MDH1 (second series), active compounds read low 0.995 | S. cerevisiae deletion strains, locus YKL085W, strain MDH1, active compounds read low 0.995 | S. cerevisiae deletion strains, locus YKL190W, strain CNB1, active compounds read low 1 | S. cerevisiae deletion strains, locus YKR001C, strain vps1, active compounds read low 1.06 | S. cerevisiae deletion strains, locus YLR039C, strain RIC1, active compounds read low 1.03 | S. cerevisiae deletion strains, locus YLR058C, strain SHM2, active compounds read low 0.997 | S. cerevisiae deletion strains, locus YLR102C, strain apc9, active compounds read low 1.01 | S. cerevisiae deletion strains, locus YLR262C, strain YPT6, active compounds read low 1.01 | S. cerevisiae deletion strains, locus YLR268W, strain sec22, active compounds read low 1.06 | S. cerevisiae deletion strains, locus YLR330W, strain CHS5, active compounds read low 1.02 | S. cerevisiae deletion strains, locus YLR342W, strain FKS1 (second series), active compounds read low 1.05 | S. cerevisiae deletion strains, locus YLR371W, strain rom2, active compounds read low 1.02 | S. cerevisiae deletion strains, locus YLR418C, strain cdc73, active compounds read low 0.984 | S. cerevisiae deletion strains, locus YML016C, strain PPZ1, active compounds read low 1.01 | S. cerevisiae deletion strains, locus YML032C, strain rad52, active compounds read low 0.973 | S. cerevisiae deletion strains, locus YML124C, strain tub3, active compounds read low 0.999 | S. cerevisiae deletion strains, locus YMR078C, strain ctf18, active compounds read low 1.01 | S. cerevisiae deletion strains, locus YMR223W, strain ubp8, active compounds read low 0.994 | S. cerevisiae deletion strains, locus YMR307W, strain GAS1, active compounds read low 1.03 | S. cerevisiae deletion strains, locus YNL067W, strain RPL9B, active compounds read low 1.01 | S. cerevisiae deletion strains, locus YNL233W, strain BNI4, active compounds read low 1 | S. cerevisiae deletion strains, locus YNL250W, strain rad50, active compounds read low 1.02 | S. cerevisiae deletion strains, locus YNL271C, strain bni1, active compounds read low 1.01 | S. cerevisiae deletion strains, locus YNL298W, strain CLA4, active compounds read low 1.02 | S. cerevisiae deletion strains, locus YNL307C, strain MCK1, active compounds read low 1.03 | S. cerevisiae deletion strains, locus YNL322C, strain KRE1, active compounds read low 1 | S. cerevisiae deletion strains, locus YNR052C, strain pop2, active compounds read low 0.997 | S. cerevisiae deletion strains, locus YOL006C, strain TOP1, active compounds read low 1.1 | S. cerevisiae deletion strains, locus YOL012C, strain htz1 1.44 | S. cerevisiae deletion strains, locus YOL147C, strain pex11, active compounds read low 1 | S. cerevisiae deletion strains, locus YOR061W, strain CKA2, active compounds read low 1 | S. cerevisiae deletion strains, locus YOR069W, strain VPS5, active compounds read low 1.01 | S. cerevisiae deletion strains, locus YOR136W, strain idh2, active compounds read low 1.01 | S. cerevisiae deletion strains, locus YOR144C, strain elg1, active compounds read low 1.01 | S. cerevisiae deletion strains, locus YOR184W, strain ser1, active compounds read low 1.05 | S. cerevisiae deletion strains, locus YOR316C, strain cot1, active compounds read low 1.01 | S. cerevisiae deletion strains, locus YPL241C, strain CIN2, active compounds read low 0.998 | S. cerevisiae deletion strains, locus YPR119W, strain clb2, active compounds read low 1 | S. cerevisiae deletion strains, locus YPR141C, strain kar3, active compounds read low 1 | S. cerevisiae deletion strains, locus YPR163C, strain tif3, active compounds read low 1 | S. cerevisiae deletion strains, locus YPR167C, strain met16, active compounds read low 0.999 | S. cerevisiae deletion strains, strain wtn01, active compounds read low 1.07 | S. cerevisiae strains, strain wild type, active compounds read low 1.01

CC(C)=CCC/C(C)=C/CC/C(C)=C/CO
active: [1] 0.416 | S. cerevisiae deletion strains, locus YHR079C, strain IRE1, active compounds read low 0.506 | [2] 0.609 | S. cerevisiae deletion strains, locus YJR066W, strain TOR1, active compounds read low 0.804 | S. cerevisiae deletion strains, locus YLR113W, strain HOG1, active compounds read low 0.35 | S. cerevisiae deletion strains, locus YNL183C, strain NPR1, active compounds read low 0.732 | S. cerevisiae deletion strains, locus YOR231W, strain MKK1, active compounds read low 0.407 | S. cerevisiae deletion strains, locus YPL256C, strain CLN2, active compounds read low 0.388

From PubChem BioAssay AID1159580 (chemical genetic matrix, 2015)
